Assay results: PubChem BioAssay (NCI)
About 83,000 compounds went through this panel and 20% of them were active in at least one assay; those are over-represented in the sample as a whole.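 Values shown are percent growth following 48 h exposure of cells in 96-well plates to a single concentration of compound; below 10 was considered active.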 Unmarked numbers belong to inactive results. Active and inactive are the calls of the source.

Assays:
Experiment in all cases: NCI-60 one-dose screen, 48 h (100 = growth as untreated, 0 = no growth, -100 = all killed)
Conditions in all cases: 10 µM unless noted
NCI/ADR-RES ovarian = tested on: NCI/ADR-RES ovarian
T-47D breast = tested on: T-47D breast
BT-549 breast = tested on: BT-549 breast
MDA-MB-435 melanoma = tested on: MDA-MB-435 melanoma
SW-620 colon = tested on: SW-620 colon
MCF7 breast = tested on: MCF7 breast
HCT-116 colon = tested on: HCT-116 colon
HCC-2998 colon = tested on: HCC-2998 colon
KM12 colon = tested on: KM12 colon

Structure (SMILES)	growth (NCI/ADR-RES ovarian)	growth (T-47D breast)	growth (BT-549 breast)	growth (MDA-MB-435 melanoma)	growth (SW-620 colon)	growth (MCF7 breast)	growth (HCT-116 colon)	growth (HCC-2998 colon)	growth (KM12 colon)
COC1CC2c3ccccc3C1C(C)=[N+]2C (stereo not given)	78.7%	107%	87.4%	100%	104%	97.3%	103%	–	–
O=C(O)c1ccc([S-])cc1.[Au+].c1ccc(CN2[CH-]N(Cc3ccccc3)C(c3ccccc3)=C2c2ccccc2)cc1	3.13% (active)	-66.5% (active)	-21.2% (active)	-9.04% (active)	-50.2% (active)	-86.1% (active)	-84.7% (active)	–	–
CCN(CC)c1ccc2c(c1)OC(N)=C(C#N)C2c1cc(OC)c2c(c1)OCO2 (stereo not given)	-5.05% (active)	57.1%	16.6%	-13% (active)	20.6%	14.4%	-8.55% (active)	-3.32% (active)	2.07% (active)
COC(=O)CCc1c[nH]c2ccc(N(CCCl)CCCl)cc12	52.7%	60.2%	57.4%	74.1%	47.5%	30.9%	53.1%	84%	–
CC1(C)[C@H](O)[C@H](F)C[C@@]2(C)Oc3ccc(C(=O)Nc4ccc5c(c4)NC(=O)C54CCN(CCCCC#N)CC4)cc3C[C@H]12	83.4%	38.2%	32.5%	24.8%	0.683% (active)	27.6%	18.5%	68.5%	–
COc1ccc(/C=C/c2cc(OC)c(OC)c(OC)c2)cc1NC(=O)/C=C/c1ccc(F)cc1	-3.74% (active)	32.1%	35.1%	-41.4% (active)	30.5%	20.6%	23%	17.2%	–
CC(=O)O[C@H]1C(=O)[C@@]2(C)[C@H]([C@H](OC(=O)c3ccccc3)[C@]3(O)C[C@H](OC(=O)[C@H](OC(=O)OC[C@H]4COC(C)(C)O4)[C@@H](NC(=O)c4ccccc4)c4ccccc4)C(C)=C1C3(C)C)[C@]1(OC(C)=O)CO[C@@H]1C[C@@H]2O	70.1%	31.3%	9.68% (active)	-73.7% (active)	27.8%	9.62% (active)	4.97% (active)	1.92% (active)	–
C1CCC2(CC1)OOCNCOO2	101%	89.8%	106%	101%	103%	45.7%	92.8%	106%	95.9%
COC(=O)[C@H](C[C@H](Cc1ccccc1)NC(=O)c1csc([C@@H](C[C@H](C(C)C)N(C)C(=O)[C@@H](NC(=O)[C@H]2CCCCN2C)C(C)C)OC(C)=O)n1)NC(=O)OCc1ccccc1	8.51% [8.5 µM] (active)	74.1% [8.5 µM]	-34.2% [8.5 µM] (active)	-33% [8.5 µM] (active)	25.4% [8.5 µM]	29.4% [8.5 µM]	-4.29% [8.5 µM] (active)	20.4% [8.5 µM]	3.13% [8.5 µM] (active)
O=C1Nc2ccccc2C2c3cccn3-c3ccccc3CN12 (stereo not given)	20.9%	27.7%	50.7%	-15% (active)	24.5%	38.8%	41.7%	71.1%	30.3%
C/C(=C\c1ccn(-c2ccc(N)cc2C(F)(F)F)n1)[C@@H]1C[C@@H]2O[C@]2(C)CCC[C@H](C)[C@H](O)[C@@H](C)C(=O)C(C)(C)[C@@H](O)CC(=O)O1	1.74% (active)	39.1%	27%	-61.7% (active)	23.9%	16.4%	12.1%	14.1%	11.4%
N#C[Se]Cc1cc(-c2ccccc2)n(-c2ccc(S(N)(=O)=O)cc2)n1	35.4%	-1.52% (active)	-34.6% (active)	-28.8% (active)	-18.4% (active)	-26.1% (active)	-59.4% (active)	25.1%	-78.9% (active)
CC(C)CCC1(CCCl)C(=O)NC(=O)NC1=O	102%	105%	102%	97%	98.9%	96.4%	100%	107%	108%
COC(=O)[C@@H](C)C[C@H](Cc1ccccc1)NC(=O)c1nc([C@@H](C[C@H](C(C)C)N(C)C(=O)[C@@H](NC(=O)[C@H]2C[C@H](O)CCN2C)C(C)C)OC(C)=O)sc1C(C)C	38.9%	78.5%	-30.8% (active)	-48.3% (active)	21.9%	18.7%	2.56% (active)	14.1%	0.729% (active)
C[C@@]12CC=C3c4nc(Nc5cccc(O)c5)sc4CC[C@]3(C)[C@H]1CC[C@]1(C)C(=O)CC[C@@H]21	78.9%	-8.55% (active)	17.4%	42.6%	-4.13% (active)	-25.9% (active)	-23.7% (active)	81.5%	34.7%
COc1cc(NCCCN=C(N)N)c2ncccc2c1	108%	-0.911% (active)	65.9%	103%	92.8%	-51.3% (active)	78.1%	94.3%	49.3%
COc1ccc(/C=C\c2cc(OC)c(OC)c(OC)c2)cc1OCC(=O)Nc1nc2ccc(C(F)(F)F)cc2s1	-11.8% (active)	37.7%	43.1%	-34.9% (active)	28.3%	15.1%	13.8%	64.7%	17.9%
CSc1nc(Cl)cc(N2CC2)n1	119%	108%	111%	116%	105%	105%	105%	138%	111%
NC(=O)CNc1ccc([As]=[As]c2ccc(NCC(N)=O)cc2)cc1 (stereo not given)	65.6%	33.3%	31.6%	61.7%	24.6%	22.9%	54.7%	79.1%	88.5%
CC[C@H](C)[C@H](NC(=O)NC(C)(C)C)C(=O)N(C)[C@H](C[C@@H](OC(C)=O)c1nc(C(=O)N[C@@H](Cc2ccccc2)C[C@H](C)C(=O)OC)cs1)C(C)C	23.3%	53.5%	-14.6% (active)	-44.9% (active)	20.5%	13.1%	1.01% (active)	20%	13.8%
CCCCN(CCCC)P(=O)(Oc1ccccc1)Oc1ccccc1	51.4%	47.4%	73.5%	71.4%	52%	48.4%	29.2%	83.7%	58.6%
Nc1c(F)cc(-c2nc3cc(F)ccc3[se]2)cc1Br	89.8%	-9.56% (active)	43%	94.2%	84.4%	2.12% (active)	15.5%	-35.1% (active)	38.8%
COc1ccc(/C=C\c2cc(OC)c(OC)c(OC)c2)cc1OCC(=O)Nc1nc2ccc(F)cc2s1	20.2%	38.3%	53.7%	15.5%	42.4%	17.1%	17.5%	72%	42.1%
COc1ccc(N(CC(=O)NCCC[Te]c2ccccc2)C(=O)CCSC2=C(C)C(=O)c3ccccc3C2=O)cc1	-36.3% (active)	-57.7% (active)	-18.2% (active)	11.9%	5.47% (active)	-22.3% (active)	-65.1% (active)	-35.4% (active)	-17.3% (active)
CC1=C(CN)C2=C(C)C3(CC3)[C@@](C)(O)C(=O)C2=C1	93.8%	88.6%	63.3%	97.9%	90.7%	85.1%	90.4%	92%	101%
CC1(C)N=C(N)N=C(N)N1c1ccc(OCCCNC(=O)Nc2ccc(S(=O)(=O)F)cc2)c(Cl)c1	115%	52.4%	60.9%	31.5%	20.6%	18.4%	14.8%	15.3%	22%
Cc1sc2c(c1C)C(c1ccc(Cl)cc1)=N[C@@H](CC(=O)OC(C)(C)C)c1nnc(C)n1-2	34.2%	51.9%	58.5%	30%	52.4%	19.1%	31%	19.1%	40.7%
